# System: T1, FAK
# T1 construct: gene PTK2
# Conditions: concentration: 1 μM, replicates: in singlicate; n = 1
# 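Also: KINOMEscan kinase panel screen.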
row,Compound,%Inh [%]
1,Cn1cc(-c2[nH]c3cc(NC(=O)[C@H](N)C4CCCCC4)cc4c3c2C=NNC4=O)cn1,5
2,O=C(Nc1ccccc1F)NC1CCN(c2ccnc(Nc3ccc(F)cc3)n2)CC1 [GSK1379800],0
3,Cc1ccc(F)c(C(=O)Nc2cccc(-c3nn4ccccc4c3-c3ccnc(Nc4cccc(F)c4)n3)c2)c1F [GSK361061],0
4,O=C(O)C(F)(F)F.O=C(O)C(F)(F)F.O=c1[nH]ccc2nc(N[C@@H]3CCCNC3)nc(Nc3ccc(S(=O)(=O)N4CCOCC4)cc3)c12 [GSK2177277],86
5,CN1CCN(CCCNc2nccc(-c3c(-c4ccc(F)cc4)nn4cc(C(F)(F)F)ccc34)n2)CC1 [GW621581],0
6,CSc1cccc2c(-c3ccncn3)c(-c3ccc(F)cc3)nn12 [GW514786],0
7,O=C(Nc1cccc(-c2nn3ccccc3c2-c2ccnc(Nc3cccc(C(F)(F)F)c3)n2)c1)c1c(F)cccc1F [GSK292658],0
8,COc1ccc(Nc2nccc(N3CCC(NC(=O)Nc4cccc(OC)c4)C3)n2)cc1 (centres unmarked) [GSK1379742],0
9,Cc1cccc(NC(=O)Nc2ccc(Oc3ncnc4ccn(C)c34)cc2)c1,5
10,O=C(NC1CCN(c2ccnc(Nc3ccc(F)cc3)n2)C1)c1cc2ccccc2s1 (centres unmarked) [GSK1379716],0
11,O=c1[nH]cc(-c2ccc(N3CCOCC3)cc2)c2sc(-c3cn[nH]c3)cc12 [GSK2276055],0
12,Nc1ncc(-c2cccnc2)c2scc(-c3ccc4c(c3)CCN4C(=O)Cc3ccccc3)c12 [GSK683281],0
13,O=C(Nc1cccc(Oc2ccc3nc(NC(=O)C4CC4)cn3n2)c1)c1ccccc1C(F)(F)F,9
14,Cl.Cl.NCC(NCc1ccc(-c2ccnc3[nH]ccc23)s1)c1ccccc1 (centres unmarked) [GSK1321565],19
15,COc1ccc(CNC(=O)NC2CCN(c3ccnc(Nc4ccc(F)cc4)n3)CC2)cc1 [GSK1379788],0
16,CCn1c(-c2nonc2N)nc2c(C#CC(C)(C)O)nc(OC[C@H](N)c3ccccc3)cc21 [GSK943949],0

row,Compound,%Inh [%]
1,CN(c1ccc(NC(=O)Nc2cc(C(F)(F)F)ccc2F)cc1)c1ccnc(Nc2ccc(S(N)(=O)=O)cc2)n1 [GW809893],98.8
2,O=C(Nc1n[nH]c2nc(-c3ccc(O)cc3)ccc12)C1CC1 [SB-710363],0
3,O=C(Nc1cccc(-c2nn3ccccc3c2-c2ccnc(Nc3cccc(F)c3)n2)c1)c1c(F)ccc(F)c1Cl [GSK357952],0
4,Nc1ncnc2c1nc(-c1ccccc1)n2-c1ccccc1 [SKF-97293],14
5,Cc1cccc(Nc2nc(N[C@H]3CCNC3)ncc2C(N)=O)c1.Cl [GSK2197149],0
6,COc1cccc(C2=C(Nc3ccc(Cl)c(C(=O)O)c3)C(=O)NC2=O)c1 [SB-390769],0
7,COc1cc(Nc2nccc(-c3c(-c4cccc(NC(=O)c5c(F)cccc5F)c4)nn4ccccc34)n2)cc(OC)c1OC [GSK323521],0
8,CC(=O)Nc1nc2cnc(Nc3cc(NC(=O)c4cccc(C5(C#N)CC5)c4Cl)ccc3C)nc2s1,0
9,c1ccc(Oc2ccc(Nc3ccnc4cc(-c5ccc(CNCCN6CCOCC6)o5)ccc34)cc2)nc1 [GW567145],0
10,CNC(=O)c1ccccc1Nc1nc(Nc2ccc(N3CCOCC3)cc2)ncc1Cl.Cl [GSK1576028],100
11,Cl.Cl.NCC(NC(=O)c1cc(-c2ccccc2)c(-c2ccnc3[nH]ccc23)s1)c1ccccc1 (centres unmarked) [GSK1321561],0
12,Fc1ccc(-c2ncn(C3CCNCC3)c2-c2ccnc(Oc3ccc(-c4ccccc4)cc3)n2)cc1 [SB-245391],12
13,Cn1cc(-c2ccc3c(c2)CCN3C(=O)Cc2cccc(F)c2)c2c(N)ncnc21 [GSK2603358],0
14,COc1cc(Nc2nccc(N3CCC(NC(=O)c4cc5ccccc5s4)C3)n2)cc(OC)c1OC (centres unmarked) [GSK1379760],0
15,CC(=O)N1CCN(c2ccc(Nc3nccc(-c4sc(C(C)C)nc4-c4cccc(NS(=O)(=O)c5cccc(Cl)c5)c4)n3)cn2)CC1 [GSK1660437],3
16,COc1cc(Nc2ncc3c(C)nc(-c4cc5ccccc5[nH]4)n3n2)cc(OC)c1OC [GW869516],6
